Results taken from the supplement of paper PMC4709259.
Counter-ions that a name gives are not always drawn. ± gives the standard deviation.

System: Jurkat
Test: mean cell size (FSC-A) relative to DMSO control (fraction of control); higher = larger cells
Details: 48 h
Summary of the method: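 Jurkat cells at 600 cells/µl were incubated for 1 h and then treated for 48h with the Enzo Screen-Well FDA Approved Drug Library v2.0 at 25µM, with DMSO at 0.9% (v/v) final. Compounds that reduced counts below 20% of controls were retested in 10-fold dilutions down to 25nM. Cell count and mean cell size, taken as forward scatter area, were measured by flow cytometry relative to solvent-only controls. Each plate carried 6-12 controls, and values are means of 3 biological replicates.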

SMILES	mean cell size
Cn1nnc2c(C(N)=O)ncn2c1=O [Temozolomide] (concentration: 25 µM)	0.959 ± 0.052
CC(C)NCC(O)COc1cccc2[nH]ccc12 (centres undefined) [Pindolol] (concentration: 25 µM)	0.976 ± 0.065
Nc1nc(O)c2ncn(CCC(CO)CO)c2n1 [Penciclovir] (concentration: 25 µM)	0.95 ± 0.021
CCN(CCO)CCCC(C)Nc1ccnc2cc(Cl)ccc12 (centres undefined) [Hydroxychloroquine Sulfate] (concentration: 25 µM)	0.948 ± 0.013
CCCCS(=O)(=O)N[C@@H](Cc1ccc(OCCCCC2CCNCC2)cc1)C(=O)O [Tirofiban·HCl] (concentration: 25 µM)	0.937 ± 0.023
Clc1ccccc1CN1CCc2sccc2C1 [Ticlopidine·HCl] (concentration: 25 µM)	0.922 ± 0.011
Nc1ccc(S(=O)(=O)c2ccc(N)cc2)cc1 [Dapsone] (concentration: 25 µM)	0.9573 ± 0.0072
CCCNC(C)C(=O)Nc1ccccc1C (centres undefined) [Prilocaine·HCl] (concentration: 25 µM)	1 ± 0.022
C[C@H]1O[C@@H](O[C@H]2[C@@H](O)C[C@H](O[C@H]3[C@@H](O)C[C@H](O[C@H]4CC[C@@]5(C)[C@H](CC[C@@H]6[C@@H]5C[C@@H](O)[C@]5(C)[C@@H](C7=CC(=O)OC7)CC[C@]65O)C4)O[C@@H]3C)O[C@@H]2C)C[C@H](O)[C@@H]1O [Digoxin] (concentration: 25 nM)	0.91 ± 0.065
CC1Cc2ccccc2N1NC(=O)c1ccc(Cl)c(S(N)(=O)=O)c1 (centres undefined) [Indapamide] (concentration: 25 µM)	0.978 ± 0.023
NNCCc1ccccc1 [Phenelzine Sulfate] (concentration: 25 µM)	0.942 ± 0.015
CC(C)[C@H](N)C(=O)OCCOCn1cnc2c(=O)nc(N)[nH]c21 [Valacyclovir·HCl] (concentration: 25 µM)	0.987 ± 0.03
CC1=C(C(=O)O)N2C(=O)[C@@H](NC(=O)[C@H](N)c3ccccc3)[C@H]2SC1 [Cephalexin Monohydrate] (concentration: 25 µM)	0.9873 ± 0.0068
COCCOC(=O)C1=C(C)NC(C)=C(C(=O)OC(C)C)C1c1cccc([N+](=O)[O-])c1 (centres undefined) [Nimodipine] (concentration: 25 µM)	0.938 ± 0.027
CCCCN1C[C@H](O)[C@@H](O)[C@H](O)[C@H]1CO [Miglustat (N-Butyldeoxynojirimycin·HCl)] (concentration: 25 µM)	0.9757 ± 0.0093
CCCCCCCCCCC[C@@H](C[C@@H]1OC(=O)[C@H]1CCCCCC)OC(=O)[C@H](CC(C)C)NC=O [Orlistat (Tetrahydrolipstatin)] (concentration: 25 µM)	0.808 ± 0.043
NC(=O)N1c2ccccc2C=Cc2ccccc21 [Carbamazepine] (concentration: 25 µM)	0.955 ± 0.044
Clc1ccc(C(Cn2ccnc2)OCc2csc3c(Cl)cccc23)c(Cl)c1 (centres undefined) [Sertaconazole] (concentration: 25 µM)	1.04 ± 0.05
CC(CN1c2ccccc2Sc2ccccc21)N(C)C (centres undefined) [Promethazine·HCl] (concentration: 25 µM)	0.994 ± 0.023
CC(C)NCC(O)COc1ccc(COCCOC(C)C)cc1 (centres undefined) [Bisoprolol Fumarate] (concentration: 25 µM)	0.964 ± 0.046

SMILES	mean cell size
NS(=O)(=O)c1cc2c(cc1Cl)NCNS2(=O)=O [Hydrochlorothiazide] (concentration: 25 µM)	0.901 ± 0.044
CCN(CC)CC#CCOC(=O)C(O)(c1ccccc1)C1CCCCC1 (centres undefined) [Oxybutynin Chloride] (concentration: 25 µM)	0.904 ± 0.022
N=C(N)N/N=C/c1c(Cl)cccc1Cl [Guanabenz Acetate] (concentration: 25 µM)	0.988 ± 0.044
CC(C)[N+]1(C)[C@@H]2CC[C@H]1CC(OC(=O)C(CO)c1ccccc1)C2 (some centres undefined) [Ipratropium·Br] (concentration: 25 µM)	1.01 ± 0.029
CCN(Cc1ccncc1)C(=O)C(CO)c1ccccc1 (centres undefined) [Tropicamide] (concentration: 25 µM)	0.973 ± 0.019
CC1(C)S[C@@H]2[C@H](NC(=O)COc3ccccc3)C(=O)N2[C@H]1C(=O)O [Penicillin V Potassium] (concentration: 25 µM)	0.994 ± 0.015
CCc1c2c(nc3ccc(OC(=O)N4CCC(N5CCCCC5)CC4)cc13)-c1cc3c(c(=O)n1C2)COC(=O)[C@]3(O)CC [Irinotecan·HCl] (concentration: 250 nM)	1.05 ± 0.038
CCCCC(=O)N(Cc1ccc(-c2ccccc2-c2nnn[nH]2)cc1)[C@H](C(=O)O)C(C)C [Valsartan] (concentration: 25 µM)	0.9682 ± 0.0072
C#Cc1cccc(Nc2ncnc3cc(OCCOC)c(OCCOC)cc23)c1 [Erlotinib] (concentration: 25 µM)	0.838 ± 0.026
OCCN(CCO)c1nc(N2CCCCC2)c2nc(N(CCO)CCO)nc(N3CCCCC3)c2n1 [Dipyridamole] (concentration: 25 µM)	0.9538 ± 0.0084
CCCC(CCC)C(=O)O [Valproate·Na] (concentration: 25 µM)	0.999 ± 0.025
O=C(C1CCCCC1)N1CC(=O)N2CCc3ccccc3C2C1 (centres undefined) [Praziquantel] (concentration: 25 µM)	0.996 ± 0.028
CN(C)CCC=C1c2ccccc2C=Cc2ccccc21 [Cyclobenzaprine·HCl] (concentration: 25 µM)	1 ± 0.041
COc1ccc(O)cc1 [Mequinol] (concentration: 25 µM)	1.15 ± 0.034
CC(=O)[C@H]1CC[C@H]2[C@@H]3CCC4=CC(=O)CC[C@]4(C)[C@H]3CC[C@]12C [Progesterone] (concentration: 25 µM)	1 ± 0.045
O=NN(CCCl)C(=O)NC1CCCCC1 [Lomustine] (concentration: 25 µM)	1.19 ± 0.07
CO[C@@]1(NC(=O)C2SC(=C(C(N)=O)C(=O)O)S2)C(=O)N2C(C(=O)O)=C(CSc3nnnn3C)CS[C@@H]21 (some centres undefined) [Cefotetan Disodium] (concentration: 25 µM)	0.951 ± 0.017
CC1(C)S[C@@H]2[C@H](NC(=O)[C@H](N)c3ccccc3)C(=O)N2[C@H]1C(=O)O [Ampicillin Trihydrate] (concentration: 25 µM)	0.849 ± 0.05
CCOC(=O)C1=C(C)NC(C)=C(C(=O)OC)C1c1cccc(Cl)c1Cl (centres undefined) [Felodipine] (concentration: 25 µM)	0.9169 ± 0.007
